{"source": "PubChem BioAssay AID1159580", "about": "(chemical genetic matrix, 2015)", "experiment": "chemical genetic growth profiling, strain panel (AID 1159580);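 note: tested at 20 µM; growth read once vehicle control cultures reached saturation at 30 °C; 1 = growth at the plate median or of vehicle wells; lower values mean less growth of the strain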", "conditions": "growth OD", "note": "Among all 5,500 compounds or so, about 2,000 (36%) were called active. Roughly 18% stayed inconclusive and do not appear here. The list shows a part of the results. A number with no mark means an inactive call. Cut-off read from the data, not from the text of the source: active = normalized growth mostly below about 0.91 (no sharp cut-off); inconclusive = no clear call, values can overlap the other calls; inactive = mostly above about 0.92."}
{"smiles": "CC(C)c1nc(N(C)S(C)(=O)=O)nc(-c2ccc(F)cc2)c1/C=C/[C@@H](O)C[C@@H](O)CC(=O)O", "values": [{"measurement": "normalized growth", "setting": "S. cerevisiae deletion strains, locus YJR075W, strain HOC1, active compounds read low", "value": 0.996}, {"measurement": "normalized growth", "setting": "S. cerevisiae deletion strains, locus YKL009W, strain mrt4, active compounds read low", "value": 1.01}, {"measurement": "normalized growth", "setting": "S. cerevisiae deletion strains, locus YKL068W, active compounds read low", "value": 1.03}, {"measurement": "normalized growth", "setting": "S. cerevisiae deletion strains, locus YKL085W, strain MDH1 (second series), active compounds read low", "value": 0.992}, {"measurement": "normalized growth", "setting": "S. cerevisiae deletion strains, locus YKL085W, strain MDH1, active compounds read low", "value": 0.992}, {"measurement": "normalized growth", "setting": "S. cerevisiae deletion strains, locus YKL160W, strain elf1, active compounds read low", "value": 0.994}, {"measurement": "normalized growth", "setting": "S. cerevisiae deletion strains, locus YKL190W, strain CNB1, active compounds read low", "value": 1.01}, {"measurement": "normalized growth", "setting": "S. cerevisiae deletion strains, locus YKR001C, strain vps1, active compounds read low", "value": 1.03}, {"measurement": "normalized growth", "setting": "S. cerevisiae deletion strains, locus YKR026C, strain gcn3, active compounds read low", "value": 1.02}, {"measurement": "normalized growth", "setting": "S. cerevisiae deletion strains, locus YKR091W, strain srl3, active compounds read low", "value": 1.01}, {"measurement": "normalized growth", "setting": "S. cerevisiae deletion strains, locus YLL001W, strain dnm1, active compounds read low", "value": 1.03}, {"measurement": "normalized growth", "setting": "S. cerevisiae deletion strains, locus YLL026W, active compounds read low", "value": 1.01}, {"measurement": "normalized growth", "setting": "S. cerevisiae deletion strains, locus YLL041C, strain sdh2, active compounds read low", "value": "0.9 (active)"}, {"measurement": "normalized growth", "setting": "S. cerevisiae deletion strains, locus YLR027C, strain aat2, active compounds read low", "value": 1.01}, {"measurement": "normalized growth", "setting": "S. cerevisiae deletion strains, locus YLR039C, strain RIC1, active compounds read low", "value": 1.31}, {"measurement": "normalized growth", "setting": "S. cerevisiae deletion strains, locus YLR058C, strain SHM2, active compounds read low", "value": 1}, {"measurement": "normalized growth", "setting": "S. cerevisiae deletion strains, locus YLR102C, strain apc9, active compounds read low", "value": 1.02}, {"measurement": "normalized growth", "setting": "S. cerevisiae deletion strains, locus YLR113W, strain HOG1, active compounds read low", "value": "0.232 (active)"}, {"measurement": "normalized growth", "setting": "S. cerevisiae deletion strains, locus YLR221C, strain rsa3, active compounds read low", "value": 1.06}, {"measurement": "normalized growth", "setting": "S. cerevisiae deletion strains, locus YLR258W, strain gsy2, active compounds read low", "value": 1.01}, {"measurement": "normalized growth", "setting": "S. cerevisiae deletion strains, locus YLR262C, strain YPT6 (second series), active compounds read low", "value": 1.1}, {"measurement": "normalized growth", "setting": "S. cerevisiae deletion strains, locus YLR262C, strain YPT6, active compounds read low", "value": 1.26}, {"measurement": "normalized growth", "setting": "S. cerevisiae deletion strains, locus YLR268W, strain sec22, active compounds read low", "value": 0.994}, {"measurement": "normalized growth", "setting": "S. cerevisiae deletion strains, locus YLR320W, strain mms22, active compounds read low", "value": 1.01}, {"measurement": "normalized growth", "setting": "S. cerevisiae deletion strains, locus YLR330W, strain CHS5, active compounds read low", "value": 0.999}, {"measurement": "normalized growth", "setting": "S. cerevisiae deletion strains, locus YLR342W, strain FKS1 (second series), active compounds read low", "value": 1.03}, {"measurement": "normalized growth", "setting": "S. cerevisiae deletion strains, locus YLR342W, strain FKS1, active compounds read low", "value": 1.03}, {"measurement": "normalized growth", "setting": "S. cerevisiae deletion strains, locus YLR357W, strain rsc2, active compounds read low", "value": 0.994}, {"measurement": "normalized growth", "setting": "S. cerevisiae deletion strains, locus YLR370C, strain arc18, active compounds read low", "value": 1.03}, {"measurement": "normalized growth", "setting": "S. cerevisiae deletion strains, locus YLR371W, strain rom2, active compounds read low", "value": 1.01}, {"measurement": "normalized growth", "setting": "S. cerevisiae deletion strains, locus YLR384C, strain iki3, active compounds read low", "value": 1}, {"measurement": "normalized growth", "setting": "S. cerevisiae deletion strains, locus YLR418C, strain cdc73, active compounds read low", "value": 1}, {"measurement": "normalized growth", "setting": "S. cerevisiae deletion strains, locus YML016C, strain PPZ1, active compounds read low", "value": 0.999}, {"measurement": "normalized growth", "setting": "S. cerevisiae deletion strains, locus YML032C, strain rad52, active compounds read low", "value": 1.01}, {"measurement": "normalized growth", "setting": "S. cerevisiae deletion strains, locus YML120C, strain ndi1, active compounds read low", "value": 1.02}, {"measurement": "normalized growth", "setting": "S. cerevisiae deletion strains, locus YML124C, strain tub3, active compounds read low", "value": 0.997}, {"measurement": "normalized growth", "setting": "S. cerevisiae deletion strains, locus YMR058W, strain fet3, active compounds read low", "value": 1.02}, {"measurement": "normalized growth", "setting": "S. cerevisiae deletion strains, locus YMR078C, strain ctf18, active compounds read low", "value": 1.01}, {"measurement": "normalized growth", "setting": "S. cerevisiae deletion strains, locus YMR125W, strain sto1, active compounds read low", "value": 1.02}, {"measurement": "normalized growth", "setting": "S. cerevisiae deletion strains, locus YMR129W, active compounds read low", "value": 1.04}, {"measurement": "normalized growth", "setting": "S. cerevisiae deletion strains, locus YMR205C, strain PFK2, active compounds read low", "value": 1.02}, {"measurement": "normalized growth", "setting": "S. cerevisiae deletion strains, locus YMR223W, strain ubp8, active compounds read low", "value": 1.01}, {"measurement": "normalized growth", "setting": "S. cerevisiae deletion strains, locus YMR231W, strain pep5, active compounds read low", "value": 0.958}, {"measurement": "normalized growth", "setting": "S. cerevisiae deletion strains, locus YMR263W, strain SAP30, active compounds read low", "value": 0.994}, {"measurement": "normalized growth", "setting": "S. cerevisiae deletion strains, locus YMR307W, strain GAS1, active compounds read low", "value": 1.01}, {"measurement": "normalized growth", "setting": "S. cerevisiae deletion strains, locus YNL067W, strain RPL9B, active compounds read low", "value": 0.989}, {"measurement": "normalized growth", "setting": "S. cerevisiae deletion strains, locus YNL071W, strain lat1, active compounds read low", "value": 1.01}, {"measurement": "normalized growth", "setting": "S. cerevisiae deletion strains, locus YNL128W, strain TEP1, active compounds read low", "value": 0.988}, {"measurement": "normalized growth", "setting": "S. cerevisiae deletion strains, locus YNL153C, strain GIM3, active compounds read low", "value": 0.989}, {"measurement": "normalized growth", "setting": "S. cerevisiae deletion strains, locus YNL183C, strain NPR1, active compounds read low", "value": "0.0704 (active)"}, {"measurement": "normalized growth", "setting": "S. cerevisiae deletion strains, locus YNL209W, strain ssb2, active compounds read low", "value": 1.02}, {"measurement": "normalized growth", "setting": "S. cerevisiae deletion strains, locus YNL233W, strain BNI4, active compounds read low", "value": 0.988}, {"measurement": "normalized growth", "setting": "S. cerevisiae deletion strains, locus YNL248C, strain rpa49, active compounds read low", "value": 1.02}, {"measurement": "normalized growth", "setting": "S. cerevisiae deletion strains, locus YNL250W, strain rad50, active compounds read low", "value": 0.982}, {"measurement": "normalized growth", "setting": "S. cerevisiae deletion strains, locus YNL271C, strain bni1, active compounds read low", "value": 0.976}, {"measurement": "normalized growth", "setting": "S. cerevisiae deletion strains, locus YNL298W, strain CLA4, active compounds read low", "value": 1.02}, {"measurement": "normalized growth", "setting": "S. cerevisiae deletion strains, locus YNL307C, strain MCK1, active compounds read low", "value": 1.02}, {"measurement": "normalized growth", "setting": "S. cerevisiae deletion strains, locus YNL322C, strain KRE1 (second series), active compounds read low", "value": 1.03}, {"measurement": "normalized growth", "setting": "S. cerevisiae deletion strains, locus YNL322C, strain KRE1, active compounds read low", "value": 1}, {"measurement": "normalized growth", "setting": "S. cerevisiae deletion strains, locus YNR049C, strain mso1, active compounds read low", "value": 1.02}, {"measurement": "normalized growth", "setting": "S. cerevisiae deletion strains, locus YNR052C, strain pop2, active compounds read low", "value": 0.929}, {"measurement": "normalized growth", "setting": "S. cerevisiae deletion strains, locus YOL006C, strain TOP1, active compounds read low", "value": 1.01}, {"measurement": "normalized growth", "setting": "S. cerevisiae deletion strains, locus YOL012C, strain htz1", "value": 0.882}, {"measurement": "normalized growth", "setting": "S. cerevisiae deletion strains, locus YOL147C, strain pex11, active compounds read low", "value": 1.01}, {"measurement": "normalized growth", "setting": "S. cerevisiae deletion strains, locus YOR001W, strain rrp6, active compounds read low", "value": 1.01}, {"measurement": "normalized growth", "setting": "S. cerevisiae deletion strains, locus YOR061W, strain CKA2, active compounds read low", "value": 0.994}, {"measurement": "normalized growth", "setting": "S. cerevisiae deletion strains, locus YOR069W, strain VPS5, active compounds read low", "value": 1.01}, {"measurement": "normalized growth", "setting": "S. cerevisiae deletion strains, locus YOR070C, strain gyp1, active compounds read low", "value": 1.01}, {"measurement": "normalized growth", "setting": "S. cerevisiae deletion strains, locus YOR080W, strain dia2, active compounds read low", "value": 1.01}, {"measurement": "normalized growth", "setting": "S. cerevisiae deletion strains, locus YOR083W, strain WHI5, active compounds read low", "value": 0.996}, {"measurement": "normalized growth", "setting": "S. cerevisiae deletion strains, locus YOR106W, strain vam3, active compounds read low", "value": 1.02}, {"measurement": "normalized growth", "setting": "S. cerevisiae deletion strains, locus YOR136W, strain idh2, active compounds read low", "value": 1}, {"measurement": "normalized growth", "setting": "S. cerevisiae deletion strains, locus YOR144C, strain elg1, active compounds read low", "value": 1}, {"measurement": "normalized growth", "setting": "S. cerevisiae deletion strains, locus YOR184W, strain ser1, active compounds read low", "value": 0.997}, {"measurement": "normalized growth", "setting": "S. cerevisiae deletion strains, locus YOR231W, strain MKK1, active compounds read low", "value": "0.124 (active)"}, {"measurement": "normalized growth", "setting": "S. cerevisiae deletion strains, locus YOR265W, strain rbl2, active compounds read low", "value": 1.01}, {"measurement": "normalized growth", "setting": "S. cerevisiae deletion strains, locus YOR270C, strain vph1, active compounds read low", "value": 0.975}, {"measurement": "normalized growth", "setting": "S. cerevisiae deletion strains, locus YOR290C, strain snf2, active compounds read low", "value": 1}, {"measurement": "normalized growth", "setting": "S. cerevisiae deletion strains, locus YOR316C, strain cot1, active compounds read low", "value": 1.01}, {"measurement": "normalized growth", "setting": "S. cerevisiae deletion strains, locus YPL051W, strain arl3, active compounds read low", "value": 1.02}, {"measurement": "normalized growth", "setting": "S. cerevisiae deletion strains, locus YPL055C, strain LGE1, active compounds read low", "value": 0.998}, {"measurement": "normalized growth", "setting": "S. cerevisiae deletion strains, locus YPL078C, strain atp4, active compounds read low", "value": 1.02}, {"measurement": "normalized growth", "setting": "S. cerevisiae deletion strains, locus YPL106C, strain sse1, active compounds read low", "value": 1.03}, {"measurement": "normalized growth", "setting": "S. cerevisiae deletion strains, locus YPL240C, strain hsp82, active compounds read low", "value": 0.992}, {"measurement": "normalized growth", "setting": "S. cerevisiae deletion strains, locus YPL241C, strain CIN2, active compounds read low", "value": 1.01}, {"measurement": "normalized growth", "setting": "S. cerevisiae deletion strains, locus YPL256C, strain CLN2, active compounds read low", "value": "0.162 (active)"}, {"measurement": "normalized growth", "setting": "S. cerevisiae deletion strains, locus YPR119W, strain clb2, active compounds read low", "value": 0.998}, {"measurement": "normalized growth", "setting": "S. cerevisiae deletion strains, locus YPR141C, strain kar3, active compounds read low", "value": 1.01}, {"measurement": "normalized growth", "setting": "S. cerevisiae deletion strains, locus YPR163C, strain tif3, active compounds read low", "value": 1.01}, {"measurement": "normalized growth", "setting": "S. cerevisiae deletion strains, locus YPR167C, strain met16, active compounds read low", "value": 1}, {"measurement": "normalized growth", "setting": "S. cerevisiae deletion strains, strain wtn01, active compounds read low", "value": 1}, {"measurement": "normalized growth", "setting": "S. cerevisiae strains, strain wild type, active compounds read low", "value": 0.994}]}
